Measured values taken from the supplement of paper PMC7393113.
Counter-ions that a name gives are not always drawn. ± gives the standard deviation of the averaged measurements.

These compounds were tested on iBMDM (immortalised mouse bone-marrow-derived macrophages), LPS-stimulated (assay: mitochondrial superoxide (MitoSOX fluorescence) fold increase over unstimulated control; higher = more LPS-induced mitochondrial ROS (less inhibition)). Conditions: inhibitor concentration: 500 nM; LPS: 100 ng/ml; time after LPS: 4 h.
In short: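 Mitochondrial superoxide was expressed as fold induction over untreated macrophages. Immortalised mouse bone-marrow-derived macrophages were pretreated with kinase inhibitors (500 nM) for 30 min, loaded with 1 μM MitoSox for 10 min and stimulated with LPS (100 ng/ml). MitoSox fluorescence (excitation 510 nm, emission 580 nm) was read hourly over 4 h, and the three replicates were averaged.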
`Cc1cc(CN2CCN(c3c(Br)cnc4nc(-c5ccc(N6CCN(C)CC6)cc5)[nH]c34)CC2)no1` showed a mitochondrial superoxide of 1.68 ± 0.13.
In the case of `COc1cc2nccc(Oc3ccc(NC(=O)NC4CC4)c(Cl)c3)c2cc1C(N)=O` [Lenvatinib (E7080)], the mitochondrial superoxide is reported as 1.73 ± 0.15.
With `Cn1cc(-c2ccc3ncc(Cc4ccc5ncccc5c4)n3n2)cn1` the mitochondrial superoxide was 1.61 ± 0.14.
For `C[C@@H]1CN(CC(=O)Nc2ccc3c(c2)Cc2cccc(-c4cc(=O)cc(N5CCOCC5)o4)c2S3)C[C@H](C)O1`, the mitochondrial superoxide was 1.44 ± 0.015.
For `Cc1nc(NC(=O)N2CCC[C@H]2C(N)=O)sc1-c1csc(C(C)(C)C)n1`, the mitochondrial superoxide was 1.64 ± 0.053.
`CCn1c(N)c(C(=O)NC)c(=O)c2ccc(C#CC(C)(O)COC)nc21` (configuration not stated) showed a mitochondrial superoxide of 1.33 ± 0.051.
For `C[C@@H]1COCCN1c1cc(C2(S(C)(=O)=O)CC2)nc(-c2cccc3[nH]ccc23)n1`, the mitochondrial superoxide was 1.34 ± 0.052.
With `O=C(c1ccc(/C=C/c2n[nH]c3ccccc23)cc1)N1CCNCC1` the mitochondrial superoxide was 1.33 ± 0.035.
`O=C(/C=C/c1ccc(O)c(O)c1)c1ccc(O)cc1O` [Butein] showed a mitochondrial superoxide of 1.85 ± 0.019.
In the case of `C=CC(=O)Nc1ccc2ncnc(Nc3ccc(OCc4cccc(F)c4)c(Cl)c3)c2c1`, the mitochondrial superoxide is reported as 1.42 ± 0.13.
With `CC1(C)CNc2cc(NC(=O)c3cccnc3NCc3ccncc3)ccc21` [Motesanib Diphosphate (AMG-706)] the mitochondrial superoxide was 1.71 ± 0.053.
In the case of `COc1cc2ncnc(Nc3ccc(Cl)cc3F)c2cc1OC`, the mitochondrial superoxide is reported as 1.271 ± 0.0046.
In the case of `Cc1c(NC(=O)OC[C@@H]2COCCN2)cn2ncnc(Nc3ccc4c(cnn4Cc4cccc(F)c4)c3)c12`, the mitochondrial superoxide is reported as 1.9 ± 0.045.
`Cc1cnc(-c2cnc(NCCNc3ccc(C#N)cn3)nc2-c2ccc(Cl)cc2Cl)[nH]1` gave a mitochondrial superoxide of 1.25 ± 0.027.
For `O=C(O)c1ccc(Nc2ncc3c(n2)-c2ccc(Cl)cc2C(c2c(F)cccc2F)=NC3)cc1`, the mitochondrial superoxide was 1.46 ± 0.052.
For `C=CCc1ccc(O)c(-c2ccc(O)c(CC=C)c2)c1` [Honokiol], the mitochondrial superoxide was 1.39 ± 0.096.
`CN(C)c1ccc(-c2nc3ncc(Cl)c(N4CCN(CC(=O)Nc5nccs5)CC4)c3[nH]2)cc1` gave a mitochondrial superoxide of 1.35 ± 0.039.
In the case of `Cc1cn(-c2cc(NC(=O)c3ccc(C)c(Nc4nccc(-c5cccnc5)n4)c3)cc(C(F)(F)F)c2)cn1` [Nilotinib (AMN-107)], the mitochondrial superoxide is reported as 1.65 ± 0.1.
For `COc1cc2c(Nc3ccc(NC(=O)c4ccccc4)cc3)ncnc2cc1OCCCN1CCOCC1`, the mitochondrial superoxide was 1.52 ± 0.037.
For `Cn1cnc(=N)c2[nH]cnc21` [3-Methyladenine], the mitochondrial superoxide was 1.58 ± 0.15.
Compound `CC(C)N(CCC(=O)c1ccc2ccccc2c1)Cc1ccccc1` has a mitochondrial superoxide of 1.69 ± 0.02.
`Cc1ncc(-c2ccnc(Nc3ccc(S(C)(=O)=O)cc3)n2)n1C(C)C` was tested, and the mitochondrial superoxide was 1.6 ± 0.11.
Compound `C[C@]1(O)C[C@@H](c2nc(-c3ccc4ccc(-c5ccccc5)nc4c3)c3c(N)nccn32)C1` [OSI-906 (Linsitinib)] has a mitochondrial superoxide of 1.56 ± 0.19.
Work on `C=CC(=O)Nc1cc2c(Nc3ccc(F)c(Cl)c3)ncnc2cc1OCCCN1CCOCC1` [Canertinib (CI-1033)] yielded a mitochondrial superoxide of 1.87 ± 0.084.
In the case of `COc1cc2ncc(-c3ccccc3)nc2cc1OC` [Tyrphostin AG 1296], the mitochondrial superoxide is reported as 1.58 ± 0.021.
In the case of `O=C(NOCC(O)CO)c1cc(Br)c(F)c(F)c1Nc1ccc(I)cc1F` (configuration not stated), the mitochondrial superoxide is reported as 1.34 ± 0.065.
`Cc1ccc(NC(=O)c2ccc(CN3CCN(C)CC3)cc2)cc1Nc1nccc(-c2cccnc2)n1` [Imatinib Mesylate (STI571)] showed a mitochondrial superoxide of 1.72 ± 0.03.
With `CNC(=O)c1ccc(-c2cnc3ncc(Cc4ccc5ncccc5c4)n3n2)cc1F` the mitochondrial superoxide was 1.58 ± 0.14.
Compound `NC(=O)Nc1sc(-c2ccc(F)cc2)cc1C(N)=O` has a mitochondrial superoxide of 1.33 ± 0.06.
In the case of `Cn1cnc(-c2cc3nccc(Oc4ccc(NC(=S)NC(=O)Cc5ccccc5)cc4F)c3s2)c1`, the mitochondrial superoxide is reported as 1.26 ± 0.059.
Work on `C=CC(=O)Nc1cccc(Oc2nc(Nc3ccc(N4CCN(C)CC4)cc3)ncc2Cl)c1` yielded a mitochondrial superoxide of 1.8 ± 0.14.
`COc1cc2ncnc(Oc3cccc(NC(=O)Nc4cc(C(C)(C)C(F)(F)F)on4)c3)c2cc1OC` gave a mitochondrial superoxide of 1.59 ± 0.025.
With `Cc1ccc(Nc2nccc(N(C)c3ccc4c(C)n(C)nc4c3)n2)cc1S(N)(=O)=O` [Pazopanib] the mitochondrial superoxide was 1.26 ± 0.015.
With `Oc1ccc(-c2nc(-c3ccc(F)cc3)c(-c3ccncc3)[nH]2)cc1` the mitochondrial superoxide was 1.57 ± 0.12.
Work on `COc1cc2nccc(Oc3ccc(NC(=O)C4(C(=O)Nc5ccc(F)cc5)CC4)cc3)c2cc1OC` yielded a mitochondrial superoxide of 1.51 ± 0.029.
In the case of `CC(C)(C)c1nc(-c2cccc(NS(=O)(=O)c3c(F)cccc3F)c2F)c(-c2ccnc(N)n2)s1`, the mitochondrial superoxide is reported as 1.73 ± 0.12.
`N#CCNC(=O)c1ccc(-c2ccnc(Nc3ccc(N4CCOCC4)cc3)n2)cc1` showed a mitochondrial superoxide of 1.27 ± 0.13.
